In the library only some 12% were active in any assay of this set; here they are far more common.
Cycloheximide cs: counter-screen for Shiga toxin inhibitors: cycloheximide protein synthesis inhibition; actives 12% (n = 300,000); AID 2314; cell reporter, cycloheximide protein synthesis inhibition counterscreen; max response, %; in the data active means max response mostly above about 13%, no sharp cut-off; inactive means mostly below about 14%; further: read at 38.3 µM for the half of the compounds with a filed dose; 0% is about no effect
SARS PLP yeast: inhibitors of SARS-CoV papain-like protease in yeast; Potency, µM (series often up to 32.9 µM), inactives show at the top dose activity, positive = growth rescue, actives largely listed as activators; S. cerevisiae expressing SARS-CoV PLpro, growth rescue; actives 0.19% (n = 330,000); further: potency means the concentration at half of the fitted maximal effect; 0% is about no effect; nearly all actives have a fitted effect of over 55% in size
NS1 inh: blocks influenza NS1 protein function | Potency, µM (titrated, usually from 46.1 µM), for inactives: top-dose activity, positive = more growth | actives 0.4% (n = 270,000); further: potency means the concentration at half of the fitted maximal effect; actives are rising curves; nearly all actives have a fitted effect of over 50% in size
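Growth recovery, yeast-based: influenza A NS1 expressed in S. cerevisiae causes slow growth, and suppressors are detected by OD600. The parent strain without NS1 is used as positive control.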
Shiga inhibitor: blocks Shiga toxin action in Vero cells | Vero cells, Shiga toxin protein synthesis inhibition reporter | inhibition, % at 38.7 µM | actives 9.2% (n = 290,000); in the data active means inhibition mostly above about 28%, no sharp cut-off; inactive means mostly below about 43%; further: 0% is about no effect
Active calls of the source: *; ? = inconclusive; · = no result given. Unless noted, the call rests on the fitted dose curve.

SMILES	Cycloheximide cs	SARS PLP yeast	NS1 inh	Shiga inhibitor
Cc1ccc(C(=O)NCCc2ccccc2)cc1N1CCCC1=O	13.0	?	2.8%	26.2
O=C(N/N=C/c1cccn1-c1cccc(C(=O)O)c1)Nc1ccccc1	31.3*	8.6%	19.6%	52.0*
Cc1cc(C)nc(NC(=O)/C=C/c2cccs2)c1	19.5	-13.9%	-47.4%	108.4
COc1ccc(Cc2nnc(SCc3c(C)noc3C)n2C2CCCCC2)cc1OC	12.6	6.1%	-3.1%	51.0*
Cc1csc(NC(=O)c2cncc(Br)c2)n1	53.2*	0.9%	-5.6%	56.7
CN(C(=O)COC(=O)c1ccccc1C(=O)c1ccccc1)c1ccccc1	·	-3.8%	·	·
COc1ccc(C2Nc3ccccc3C(=O)N2c2ccc(C)cc2)cc1Cn1nnc2ccccc21 (centres undefined)	50.9*	2.9%	21.7%	53.0*
Cc1ccc(NC(=O)c2ccc(-n3cccn3)c([N+](=O)[O-])c2)cc1C	34.2*	4.8%	-1.1%	45.4*
CC(=O)C1=C(O)C(=O)N(c2ccc(O)cc2)C1c1ccc(C)cc1 (centres undefined)	-0.1	5.5%	11.9%	-11.6
COC(=O)[C@H](Cc1ccccc1)NC(=O)c1cc(COc2c(F)cccc2F)on1	51.8*	-25.4%	10.2%	67.2*
COc1ccc(-c2nc(C#N)c(N3CCCCC3)o2)cc1	1.6	-3.4%	9.4%	-2.3
O=c1[nH]c(-c2ccccc2)nc2sc(-c3ccccc3)cc12	22.5	0.1%	5.5%	16.9
Cc1nn(Cc2c(F)cccc2Cl)c(=O)c2ccccc12	-5.3	3.2%	-29.9%	-6.6
Cc1ccc(C)n1-c1cccc(C(=O)O)c1	-3.2	4.9%	17.5%	-3.5
CCOc1ccc2nc(NC(=O)CN3C(=O)C4CCCCC4C3=O)sc2c1 (centres undefined)	·	0.7%	·	·
COc1ccc(OCCOCCOc2ccc(C)cc2[N+](=O)[O-])cc1	-1.6	-7.0%	-1.2%	23.4
COc1ccc(NC2CCCN(C(=O)CCc3ccncc3)C2)cc1OC (centres undefined)	45.0*	-6.4%	29.5%	-11.8
O=C(NCc1ccccc1)c1cccc(COc2cc(Cl)ccc2Cl)c1	40.7*	4.3%	7.5%	118.4*
CN1CCCCC1c1ccc(-c2cccnc2)nc1 (centres undefined)	15.6*	1.7%	1.1%	-9.3
Cc1cccc(/C(N)=N/OC(=O)Cc2ccccc2)c1	41.4*	1.0%	-5.2%	81.2*
CCCN1CCN(C(=O)c2cc(COc3ccc(F)c(F)c3)on2)CC1	28.6*	-7.0%	5.5%	39.9*
Cc1nn(-c2ccccc2)c(Cl)c1/C=N/Nc1nc2ccccc2n1C	54.2*	0.4%	?	79.4*
CCOC(=O)C1=C(C)N=C2SC(C)C(=O)N2C1c1ccccc1 (centres undefined)	-2.2	1.5%	6.9%	-10.6
CCOc1ccc2nc(NC(=O)CN3CCOCC3)sc2c1	36.7*	2.9%	0.2%	87.3*
Cn1c(N)c(C(=O)CSc2nnc(-c3c[nH]c4ccccc34)n2C2CC2)c(=O)[nH]c1=O	·	-0.5%	·	·
SMILES	Cycloheximide cs	SARS PLP yeast	NS1 inh	Shiga inhibitor
Cc1nn(-c2ccccc2)c(=O)c2ccccc12	14.1	2.0%	·	17.6
CCC(C)(C)NC(=O)c1ccc2c(c1)N(CC(=O)OC)C(=O)C(C)(C)O2	8.0	5.9%	-1.2%	5.4
Cc1c(C(=O)NCc2ccco2)oc2ccccc12	9.2	-3.9%	-8.6%	38.1
N#Cc1ccc(-c2csc(NC3=NCCCCC3)n2)cc1	19.8*	-7.0%	14.3%	73.2*
O=C(Nc1ccc2c(c1)OCO2)C1CCCN1C(=O)Nc1cccc(F)c1 (centres undefined)	14.9	7.8%	-0.8%	15.0
CCOC(=O)Nc1sc2c(c1C(=O)OCC)CCC2	4.8	-1.2%	-48.1%	-16.7
CC(C)[C@H](NC(=O)c1c(F)cccc1F)C(=O)Nc1cccc(Br)c1	-5.9	-0.4%	2.7%	11.8
Cc1cccnc1NC(=O)c1nn(C)c2c1CS(=O)(=O)c1ccccc1-2	3.4	7.7%	1.6%	2.1
CC1=C(/C=C/C(=C/C=C/C(C)=C/C(=O)O)c2ccc(C)cc2)C(C)(C)CCC1	60.9*	·	·	90.6*
CC(C)OCCCN1CC(=O)N2C(c3ccccc3)c3[nH]c4ccccc4c3C[C@H]2C1=O (some centres undefined)	20.9*	-2.8%	-7.6%	55.8*
COc1ccc(C(CC(=O)NCc2ccccc2)C(C)C)cc1 (centres undefined)	7.5	-0.1%	2.8%	-5.4
COc1cc(NC(=O)CSc2nc3c(C)ccc(C)c3cc2C)c(C(=O)O)cc1OC	-3.4	5.8%	-3.2%	-13.3

Compound activity (PubChem BioAssay)
